Among the data in PubChem BioAssay (Tox21) are Potency values, retold here.

Structures are written as SMILES. Activity calls are given as the source filed them. Entries that show only a call come without a potency. Calls come from the whole dose curve; as a rule, active = well fitted curve in the direction sought with a large enough effect in the signal ratio in the repeat runs (not every such curve was filed as active); inconclusive = weak or mixed curves, or effect the other way; inactive = no such curve, though single readings can be large or run the other way; the % refers to the signal ratio.
Potency is the fitted concentration of half-maximal effect.

Chain of Estrogen receptor (Homo sapiens) (P03372 whole entry, looked up): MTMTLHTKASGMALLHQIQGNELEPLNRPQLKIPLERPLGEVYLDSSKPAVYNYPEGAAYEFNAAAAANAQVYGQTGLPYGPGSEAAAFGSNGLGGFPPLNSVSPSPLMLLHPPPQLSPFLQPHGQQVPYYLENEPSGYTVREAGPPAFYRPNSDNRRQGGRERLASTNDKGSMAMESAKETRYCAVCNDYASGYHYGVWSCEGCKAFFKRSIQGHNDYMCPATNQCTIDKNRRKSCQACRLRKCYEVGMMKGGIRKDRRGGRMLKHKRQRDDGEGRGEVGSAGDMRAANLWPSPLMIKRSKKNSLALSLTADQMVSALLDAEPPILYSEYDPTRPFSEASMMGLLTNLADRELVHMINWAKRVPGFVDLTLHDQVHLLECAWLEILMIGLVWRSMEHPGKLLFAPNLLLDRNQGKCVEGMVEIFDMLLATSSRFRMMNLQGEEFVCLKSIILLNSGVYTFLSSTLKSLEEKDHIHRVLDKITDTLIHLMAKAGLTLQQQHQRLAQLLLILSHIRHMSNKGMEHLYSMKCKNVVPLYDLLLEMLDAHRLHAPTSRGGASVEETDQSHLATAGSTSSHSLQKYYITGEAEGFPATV

This test concerns the target Estrogen receptor (Homo sapiens) (UniProt P03372). The experiment in a line: qHTS assay to identify small molecule antagonists of the estrogen receptor alpha (ER-alpha) signaling pathway (AID 743069). As to conditions: HEK293 ER-alpha-UAS-bla, beta-lactamase ratio, antagonist mode; series mostly up to 69.4 µM. The source says: National Center for Advancing Translational Sciences [NCATS]
NIH Chemical Genomics Center [NCGC]
U.S. Environmental Protection Agency [EPA]
National Institutes of Environmental Health Sciences [NIEHS]
National Toxicology Program [NTP]
U.S. Food and Drug Administration [FDA]
Estrogen receptor (ER), a nuclear hormone receptor, plays an important role in development, metabolic homeostasis and reproduction. Two subtypes of ER, ER-alpha and ER-beta have similar expression patterns with some uniqueness in both types. Endocrine disrupting chemicals (EDCs) and their interactions with steroid hormone receptors like ER causes disruption of normal endocrine function. To identify the compounds that inhibit ER signaling, an ER-alpha-UAS-bla GripTiteTM cell line (Invitrogen, Carlsbad, CA, USA) containing a beta-lactamase reporter gene under the control of an Upstream Activator Sequence (UAS) stably integrated into HEK293 cells was used to screen the Tox21 10K compound library.
Tox21 Assay Protocol Summary:
ER-alpha-bla cells were cultured in assay medium containing 2% charcoal stripped FBS overnight in the culture flasks before the assay was performed. The cells were dispensed at 5,000 cells/5 uL of assay medium per well into black wall/clear-bottom 1536-well plates using a Multidrop Combi (ThermoFisher Scientific, Waltham, MA) dispenser. After the assay plates were incubated at a 37C and 5% CO2 for 4 hr, 23 nL of compounds dissolved in DMSO, positive controls or DMSO only was transferred to the assay plate by a Pintool station (Kalypsys, San Diego, CA), followed by addition of 1 uL of 17beta-estradiol in assay medium using a Flying Reagent Dispenser (Aurora Discovery, San Diego, CA). The plates were incubated at 37C and 5% CO2 for 18 hr. Then 1 uL of LiveBLAzerTM B/G FRET substrate was added using a Flying Reagent Dispenser, the plates were incubated at room temperature for 2 hours, and fluorescence intensity was measured by an Envision plate reader (PerkinElmer, Shelton, CT).
In general terms: Quantitative high-throughput screening tests each substance at several concentrations.
As to `C1CCCCCCCCCCC1`, the Potency entry is “inactive”.

Turning to `CCCCCCC(CCCCCCCCCCC(=O)OCC(COC(C)=O)OC(C)=O)OC(C)=O` (stereo not given), the Potency result was “inactive”.

On to `C=C(C)[C@@H]1CCC2=CC(=O)C[C@@H](C)[C@]2(C)C1`, for which the Potency entry was “inactive”.

On to `O=S(=O)(O)c1ccccc1O`, for which the Potency entry was “inactive”.

With `CC(C)(O)Cc1ccccc1`, the Potency result was “inactive”.

Take `COc1ccc(COC=O)cc1`: the Potency entry is “inactive”.

Consider `CN(C)CCOC(c1ccc(Cl)cc1)c1ccccn1` (stereo not given), for which the Potency result is “inactive”.

Turning to `Nc1nc2c(ncn2CCC(CO)CO)c(=O)[nH]1`, the Potency result is “inactive”.

`CC(C)(C)OC(=O)N1C[C@@H](F)C[C@H]1C(=O)O`: the Potency entry was “inactive”.

For `CCCOc1ccccc1-c1nc2n[nH]nc2c(=O)[nH]1`, the Potency result was “inactive”.

For the compound `CC1=CC(C)C(C=O)C(C)C1` (stereo not given), the Potency result is “inactive”.

With `CCCCCCCCCCCl`, the Potency result is “inactive”.

As to `C=CCn1c(=O)n([C@@H]2O[C@H](CO)[C@@H](O)[C@H]2O)c2nc(N)[nH]c(=O)c21`, the Potency entry was “inactive”.

For `Cc1c(C)n(CCN(C)C)c2ccc(C(=O)OCCN(C)C)cc12`, the Potency entry is “inactive”.

On to `O=C(O)Cc1cc(I)c(Oc2cc(I)c(O)c(I)c2)c(I)c1`, for which the Potency was 15.2 µM [inconclusive] (active).

As to `CCC(=O)/C=C/c1ccc(OC)cc1`, the Potency result is “inactive”.

As to `C=C[Si](OC)(OC)OC`, the Potency entry is “inactive”.

Regarding `NC(=O)Nc1nc2ccccc2[nH]1`, the Potency result is “inactive”.

For `O=Cc1ccccc1[N+](=O)[O-]`, the Potency result was “inactive”.

As to `Nc1cc(C(Cl)=C(Cl)Cl)c(S(N)(=O)=O)cc1S(N)(=O)=O`, the Potency result is “inactive”.

For `CNc1ncnc2nc[nH]c12`, the Potency entry was “inactive”.

On to `CC(=O)OC(C)(C)C`, for which the Potency result was “inactive”.

In the case of `CC1(C)SC(C)(C)SC(C)(C)S1`, the Potency entry was “inactive”.

On to `O=C(O)C(O)[C@H](O)[C@@H](O)[C@H](O)[C@H](O)CO` (stereo not given in full), for which the Potency entry was “inactive”.

As to `O=C(O)c1ccccc1S`, the Potency entry is “inactive”.

For `CC/C=C\CCCCO`, the Potency result is “inactive”.

For `CCCCCCC(=O)OCC`, the Potency result is “inactive”.

In the case of `COC(=O)c1ccc(C(=O)OC)c(C(=O)OC)c1`, the Potency entry was “inactive”.

Regarding `CCCCCCOC(=O)c1ccccc1O`, the Potency entry is “inactive”.

For `O=C(O)c1cccc(C(=O)O)n1`, the Potency result is “inactive”.

Consider `COC[C@H](c1ccc(C(F)(F)F)cc1)N1CCN(C2(C)CCN(C(=O)c3c(C)ncnc3C)CC2)C[C@H]1C`, for which the Potency result is “inactive”.

As to `CCC(=O)Nc1cccc(N)c1`, the Potency result was “inactive”.

Take `CO[Si](CCCNCCC[Si](OC)(OC)OC)(OC)OC`: the Potency entry is “inactive”.

With `CC(=O)N[C@@H](CCC(N)=O)C(=O)O`, the Potency result was “inactive”.

As to `NCCN1CCNC1=O`, the Potency result is “inactive”.

On to `COC(=O)CCCCCCCCC(=O)OC`, for which the Potency result was “inactive”.

For `CCc1cc(S(=O)(=O)O)c2cc(C(C)C)cccc1-2`, the Potency entry was “inactive”.

With `Fc1ccccc1-c1ccccc1`, the Potency result was “inactive”.

As to `C(=C(c1ccccc1)c1ccccc1)c1ccccc1`, the Potency was 54.9 µM [inconclusive] (active).

As for `Nc1cc(N)cc(C(=O)O)c1`, the Potency entry is “inactive”.
